Source: PubChem BioAssay
DT40 TDP1 no CPT: qHTS for Inhibitors of human tyrosyl-DNA phosphodiesterase 1 (TDP1): qHTS in cells in absence of CPT; DT40 Tdp1-/- hTDP1 cells, no CPT, ATP luminescence, 48 h; Potency, µM (series often up to 46.2 µM), inactives show at the top dose activity change, negative = growth inhibition, most hits filed as inhibitors; 15% of 420,000 active; also: potency is read from the fitted curve at half-maximal effect; nearly all actives have a fitted effect of over 55% in size
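Cells were dispensed at 400 per well, compounds added by pin tool, plates incubated ≥48 hr at 37 °C, then CellTiter-Glo added for 30 min at room temperature before luminescence reading. Line: DT40 Tdp1-/- complemented with hTDP1; camptothecin omitted.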
HT1080 IDH1KD tx: HT-1080 IDH1 knockdown cell toxicity (counter line); HT-1080 IDH1 knockdown viability, ATP luminescence, 48 h; Potency, µM (series often up to 46.1 µM), inactives show at the highest dose activity, negative = toxicity, usual class: cytotoxic; 2% of 360,000 active;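 also: potency is read from the fitted curve at half-maximal effect; 0% = DMSO wells and -100% = cell-free medium wells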
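In this qHTS, HT-1080 cells depleted of IDH1 are exposed for 48 h at 37 °C to compound titrations. Toxicity is scored from CellTiter-Glo luminescence, with DMSO as full viability and medium alone as none.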
HT1080-NT tox: kills 2HG-producing HT-1080-NT fibrosarcoma cells. Potency, µM (series often up to 46.1 µM), for inactives: top-dose activity, negative = less viability, most hits filed as cytotoxic. HT-1080-NT fibrosarcoma viability, CellTiter-Glo ATP luminescence, 48 h. AID 686970. 1.6% of 360,000 active;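 also: NT is the 2HG producing partner of a matched IDH1 knockdown line; potency is read from the fitted curve at half-maximal effect; 0% = DMSO-treated cells and -100% = media-only wells without cells; nearly all actives have a fitted effect of over 55% in size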
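Read-out is CellTiter-Glo luminescence after 10 minutes at room temperature, following 48 hours' compound treatment of HT-1080-NT cells (750 cells/well, RPMI, 5% FBS, 37 degrees C).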
IL-1B inflam inh: inflammasome signaling inhibition, IL-1 beta readout; 4.7% of 360,000 active; activity change, % at 57.5 µM; THP-1 LPS/ATP IL-1B secretion, AlphaLISA, 16 h; stronger effect = lower value; AID 743279; in the data active = activity change below about -50%; inconclusive = mostly about -30% to -49%
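THP-1 cells pretreated 1 hr with compounds (up to 57.5 uM final), then stimulated with LPS (250 ng/mL final) plus ATP (1.25 mM final); secreted IL-1B measured by AlphaLISA after 16 hr, decreased signal indicating inhibition.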
TDP1 cell CPT: growth inhibition of DT40 Tdp1-/-;hTDP1 cells with camptothecin (screen for TDP1 inhibitors) | chicken DT40 Tdp1-/-;hTDP1 cells + 20 nM CPT, ATP luminescence, 48 h | Potency, µM (doses to about 46.2 µM), inactives show at the highest dose activity change, negative = growth inhibition, hits mostly inhibitors | 12% of 420,000 active | AID 686979; also: potency is read from the fitted curve at half-maximal effect; nearly all actives have a fitted effect of over 55% in size
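Chicken DT40 Tdp1-/- cells stably complemented with human TDP1 were seeded at 400 cells/well in medium containing 20 nM camptothecin, exposed to pin-transferred compounds, and grown at 37 °C for at least 48 hr. Viability was read as ATP luminescence.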
uPA generation: blocks generation of uPA at the cell surface. cell surface uPA generation assay, qHTS. Potency, µM (doses to about 38.3 µM), for the others: top-dose activity change, negative = inhibition, hits mostly inhibitors. 0.31% of 330,000 active. AID 540303; active = well fitted inhibition curve with a large enough effect; inconclusive = small, poorly fitted or top-dose-only effect; inactive = no such curve, though single readings can be large or run the other way; tested in mouse RAW 264.7 cells; also: potency is read from the fitted curve at half-maximal effect; nearly all actives have a fitted effect of over 55% in size
Numbers without * were called inactive; ? = inconclusive; . = no result shown; ! = not active in a repeat; [ ] = dose if it differs, or a comment. Sampled rows, rich in hits. Any-hit rate of the full collection: about 19%. Unless noted, calls follow the shape of the dose curve; as a rule, active = well fitted curve in the direction sought with a large enough effect; inconclusive = small, poorly fitted or top-dose-only effect, or another doubt; inactive = no such curve, though single readings can be large; an effect the other way counts as inactive or inconclusive. Unless noted, % is scaled to controls: 0 for no effect and ±100 for the full control effect.

SMILES	DT40 TDP1 no CPT	HT1080 IDH1KD tx	HT1080-NT tox	IL-1B inflam inh	TDP1 cell CPT	uPA generation
CCCNC(=O)C1(C)CCCN(C(=O)c2ccccc2F)C1 (centres undefined)	1%	11%	23%	4	5%	.
C[C@@H]1CN([C@H](C)CO)C(=O)CCCn2cc(nn2)CO[C@H]1CN(C)C(=O)C1CC1	?	-9%	-8%	6	20%	.
CN1C(=O)C2(N=c3ccccc3=N2)c2ccccc21	15µM*	?	?	8	?	-12%
CCn1nnnc1NCc1ccc(SC)cc1	9%	7%	0%	-77*	-3%	-1%
CC1(C(=O)Nc2ccc(Cl)c(Cl)c2)CCN1C(=O)Cc1cccc2ccccc12 (centres undefined)	?	?	-20%	-21	?	.
COC(=O)[C@@]12OC[C@]34[C@H]([C@@H](O)[C@@H]1O)[C@@]1(C)C(=O)C(O[C@@H]5OC(CO)[C@@H](O)[C@@H](O)[C@@H]5O)=C[C@@H](C)[C@@H]1C[C@H]3OC(=O)[C@H](OC(=O)/C=C(\C)C(C)(C)OC(C)=O)[C@@H]24 (some centres undefined)	3.3µM*	?	?	-56*	5.2µM*	?
CCOC(=O)CC(=O)CSc1ncnc2c1nnn2-c1ccc(OC)cc1	-9%	18%	5%	-10	2%	-1%
CC1CN(C(=O)Nc2ccc(C(=O)NCCc3ccccc3Cl)cc2)c2ccccc2S1 (centres undefined)	21µM*	.	.	.	23µM*	.
COC(=O)c1cc2sccc2n1Cc1ccc(F)cc1	-8%	.	.	.	-21%	.
CC1CCc2c(sc3ncnc(SCC(=O)N(C)C4CCS(=O)(=O)C4)c23)C1 (centres undefined)	18µM*	-1%	0%	-16	?	2%
Cc1cc(/C=C2\Cc3ccccc3C2=O)c(C)n1-c1ccccc1	13µM*	0%	-3%	-62*	?	-17%
Cc1ccc(S(=O)c2ccc(NC(=O)C3CC3)cc2C#N)cc1 (centres undefined)	23µM*	-22%	-11%	15	18µM*	2%
COC(=O)c1sccc1NC(=O)Cn1nnc(-c2ccccc2C)n1	-34%	-9%	0%	-6	?	0%
O=C(CN1C(=O)NC2(CCCC2)C1=O)N1CCN(c2cccc(C(F)(F)F)c2)CC1	21µM*	-5%	-1%	-3	?	0%
CC(C)c1cc(C(N)=O)c(NC(=O)c2cccc(COc3ccc(Cl)cc3)c2)s1	?	-22%	-12%	?	26µM*	-1%
Cc1ccc(S(=O)(=O)N2CCSC2c2ccco2)cc1 (centres undefined)	18µM*	-5%	-2%	-11	1%	-2%
COc1ccc2[nH]c(=O)c(CN(Cc3cccs3)S(=O)(=O)c3cccc4nsnc34)cc2c1	10µM*	7%	-1%	-18	-112%	.
CCC1CN(C(=O)N2CCC(C(=O)NCc3ccc(C)o3)CC2)c2cc(C)ccc2O1 (centres undefined)	?	11%	18%	-1	16µM*!	-6%
COc1cccc(-c2nn3c(-c4ccco4)nnc3s2)c1	?	13%	25%	-12	-14%	-3%
CSc1nnc(-c2ccco2)n1-c1ccccc1	?	16%	8%	5	18µM*	-7%
CC(O)(CS(=O)(=O)Cc1cccc(C(F)(F)F)c1)C(=O)Nc1cccc(C(F)(F)F)c1 (centres undefined)	-29%	16µM*	?	-8	1%	.
Cn1c(=O)c(CCc2ccccc2)nc2cnc(OCc3ccccc3)nc21	-7%	.	.	.	12%	.
CC(O)CN(C)C (centres undefined)	-9%	.	.	.	14%	.
COC(=O)c1ccc(COc2ccccc2/C=C(\C#N)C(=O)Nc2ccccc2C)cc1	0%	2%	8%	22	6%	-3%
COC(=O)c1c(C)cc(OC(=O)c2c(C)cc(O)c(C=O)c2O)c(C)c1O	4.1µM*	.	.	.	5.8µM*	.
SMILES	DT40 TDP1 no CPT	HT1080 IDH1KD tx	HT1080-NT tox	IL-1B inflam inh	TDP1 cell CPT	uPA generation
Cc1cc(C)n(-c2nc3ccccc3nc2N2CCN(C(=O)c3ccccc3)CC2)n1	-29%	-1%	-3%	4	-19%	-3%
CCc1ccc(C(O)c2ncc(-c3cccc(C(F)(F)F)c3)[nH]2)cc1 (centres undefined)	23µM*	?	23µM*	-4	?	.
COc1ccc(CCN(C)CC(=O)Nc2cc(C)nc3ccccc23)cc1OC	?	-10%	15%	30	?	-3%
COc1ccc(CN(C)C(=O)c2[nH]c(C)c(C(C)=O)c2C)cc1F	15µM*	-17%	-8%	61	?	0%
Cc1ccc2nc(N3C(=O)CNC3=S)sc2c1	?	16µM*	?	.	15µM*	-11%
O=C1CC2(CCN(C(=O)c3ccc(F)cc3)CC2)Oc2ccccc21	-26%	-2%	0%	-18	-15%	-3%
CC(=O)OCC1OC(n2ccc(=O)[nH]c2=O)C(O)C1O (centres undefined)	-21%	16%	12%	34	2%	11%
CC(=O)N1CCc2cc(S(=O)(=O)NC(CC(C)C)C(=O)NCCc3cccc(C)c3)ccc21 (centres undefined)	-7%	.	.	.	2%	.
CN(Cc1ccc(Cl)cc1)C(=O)c1ccccc1SCC(=O)N1CCCC1	?	0%	3%	-6	?	-3%
Cc1csc(SC(C)c2nc3scc(-c4ccccc4)c3c(=O)[nH]2)n1 (centres undefined)	21µM*	-5%	12%	0	?	11%
CCN1C(=O)N/C(=C/c2cc(C)n(Cc3ccccc3)c2C)C1=O	?	-29%	-18%	-23	18µM*	-22%
S=C(NCc1ccccc1)NNc1ccccc1	5.8µM*	?	?	5	4.6µM*	.
COc1ccccc1-c1ccc2c(c1)C(C)(Cc1cc(Cl)ccc1C(F)(F)F)C(=O)N2 (centres undefined)	?	?	?	-18	?	.
CCOc1ccccc1NC(=O)Nc1ccc2c(c1)OCO2	2%	-14%	-13%	?	?	1%
